# Assay results from the supplement of paper PMC8728848.
# About 410 targets per protein were measured; listed, in parts, are those with the strongest signals and a random draw of the rest.
# B1: Banana lectin (Musa acuminata) (protein)
# chain: MNGAIKVGAWGGNGGSAFDMGPAYRIISVKIFSGDVVDGVDVTFTYYGKTETRHYGGSGGTPHEIVLQEGEYLVGMAGEVANYHGAVVLGKLGFSTNKKAYGPFGNTGGTPFSLPIAAGKISGFFGRGGKFLDAIGVYLEPLEHHHHHH
# Columns and labels:
# Assay in all cases: glycan array binding signal (z-score within array); higher = stronger binding
# Conditions in all cases: glycan notation: IUPAC condensed, linker removed
# [1] = molecular target: GlcNAc(b1-3)Gal(b1-4)GlcNAc(b1-3)Gal(b1-4)GlcNAc(b1-3)Gal(b1-4)GlcNAc(b1-2)Man(a1-3)[GlcNAc(b1-3)Gal(b1-4)GlcNAc(b1-3)Gal(b1-4)GlcNAc(b1-3)Gal(b1-4)GlcNAc(b1-2)Man(a1-6)]Man(b1-4)GlcNAc(b1-4)[Fuc(a1-6)]GlcNAc
# How it was run: (§1)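 Glycan array data were curated from 3228 arrays in the Consortium for Functional Glycomics database and kept only where the protein sequence was available. Glycan names were converted to IUPAC-condensed notation, and columns mapping to the same glycan were averaged. The binding signal is a within-array Z-score, averaged across arrays of the same protein sequence at different concentrations or buffers and across linkers. Negative Z-scores can be read as non-binding.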
# [2] = molecular target: GlcNAc(b1-3)Gal(b1-4)GlcNAc(b1-3)Gal(b1-4)GlcNAc(b1-3)Gal(b1-4)GlcNAc(b1-3)Gal(b1-4)GlcNAc(b1-2)Man(a1-3)[GlcNAc(b1-3)Gal(b1-4)GlcNAc(b1-3)Gal(b1-4)GlcNAc(b1-3)Gal(b1-4)GlcNAc(b1-3)Gal(b1-4)GlcNAc(b1-2)Man(a1-6)]Man(b1-4)GlcNAc(b1-4)GlcNAc
# How it was run: as §1
# [3] = molecular target: GlcNAc(b1-3)Gal(b1-4)GlcNAc(b1-3)Gal(b1-4)GlcNAc(b1-3)GalNAc
# How it was run: as §1
# [4] = molecular target: Man(a1-2)Man(a1-2)Man(a1-6)[Man(a1-3)]Man
# How it was run: as §1
# [5] = molecular target: Man(a1-2)Man(a1-3)Man
# How it was run: as §1
# [6] = molecular target: Man(a1-2)Man(a1-3)[Man(a1-2)Man(a1-6)]Man
# How it was run: as §1
# [7] = molecular target: Man(a1-2)Man(a1-3)[Man(a1-2)Man(a1-6)]Man(a1-6)[Man(a1-2)Man(a1-2)Man(a1-3)]Man
# How it was run: as §1
# [8] = molecular target: Man(a1-2)Man(a1-3)[Man(a1-2)Man(a1-6)]Man(a1-6)[Man(a1-2)Man(a1-2)Man(a1-3)]Man(b1-4)GlcNAc(b1-4)GlcNAc
# How it was run: as §1
# [9] = molecular target: Man(a1-2)Man(a1-3)[Man(a1-6)]Man(a1-6)[Man(a1-2)Man(a1-3)]Man(b1-4)GlcNAc(b1-4)GlcNAc
# How it was run: as §1
# [10] = molecular target: Man(a1-2)Man(a1-6)[Man(a1-3)]Man(a1-6)[Man(a1-2)Man(a1-2)Man(a1-3)]Man
# How it was run: as §1
# [11] = molecular target: Man(a1-2)Man(a1-6)[Man(a1-3)]Man(a1-6)[Man(a1-2)Man(a1-2)Man(a1-3)]Man(b1-4)GlcNAc(b1-4)GlcNAc
# How it was run: as §1
# [12] = molecular target: Man(a1-3)[Man(a1-6)]Man(a1-6)[Man(a1-2)Man(a1-3)]Man(b1-4)GlcNAc(b1-4)GlcNAc
# How it was run: as §1
# [13] = molecular target: Man(a1-3)[Man(a1-6)]Man(b1-4)GlcNAc(b1-4)GlcNAc
# How it was run: as §1
# [14] = molecular target: Man(a1-3)[Man(a1-6)]Man(b1-4)GlcNAc(b1-4)[Fuc(a1-6)]GlcNAc
# How it was run: as §1
# [15] = molecular target: Neu5Ac(a2-3)Gal(b1-3)GalNAc6S
# How it was run: as §1
# [16] = molecular target: Neu5Ac(a2-3)Gal(b1-3)GlcNAc(b1-6)GalNAc
# How it was run: as §1
# [17] = molecular target: Neu5Ac(a2-3)Gal(b1-3)[GlcNAc(b1-6)]GalNAc
# How it was run: as §1
# [18] = molecular target: Neu5Ac(a2-3)Gal(b1-3)]Neu5Ac(a2-3)Gal(b1-4)]GlcNAc
# How it was run: as §1
# [19] = molecular target: Neu5Ac(a2-3)Gal(b1-4)GlcNAc(b1-2)[Neu5Ac(a2-3)Gal(b1-4)GlcNAc(b1-4)]Man(a1-3)[GlcNAc(b1-4)][Neu5Ac(a2-3)Gal(b1-4)GlcNAc(b1-4)Man(a1-6)]Man(b1-4)GlcNAc(b1-4)GlcNAc
# How it was run: as §1
# [20] = molecular target: Neu5Ac(a2-3)Gal(b1-4)GlcNAc(b1-3)Gal(b1-4)GlcNAc(b1-2)Man(a1-3)[Neu5Ac(a2-3)Gal(b1-4)GlcNAc(b1-3)Gal(b1-4)GlcNAc(b1-2)Man(a1-6)]Man(b1-4)GlcNAc(b1-4)GlcNAc
# How it was run: as §1
# [21] = molecular target: Neu5Ac(a2-3)[GalNAc(b1-4)]Gal(b1-4)Glc
# How it was run: as §1
# [22] = molecular target: Neu5Ac(a2-3)[GalNAc(b1-4)]Gal(b1-4)GlcNAc
# How it was run: as §1
# [23] = molecular target: Neu5Ac(a2-6)Gal(b1-4)GlcNAc(b1-2)Man(a1-6)[Man(a1-3)]Man(b1-4)GlcNAc(b1-4)GlcNAc
# How it was run: as §1
# [24] = molecular target: Neu5Ac(a2-6)Gal(b1-4)GlcNAc(b1-3)Gal(b1-4)GlcNAc
# How it was run: as §1
# [25] = molecular target: Neu5Ac(a2-6)Gal(b1-4)GlcNAc(b1-3)Gal(b1-4)GlcNAc(b1-3)GalNAc
# How it was run: as §1
# [26] = molecular target: Neu5Ac(a2-6)Gal(b1-4)GlcNAc(b1-3)Gal(b1-4)GlcNAc(b1-3)[Neu5Ac(a2-6)Gal(b1-4)GlcNAc(b1-3)Gal(b1-4)GlcNAc(b1-6)]GalNAc
# How it was run: as §1
# [27] = molecular target: Neu5Ac(a2-6)GalNAc
# How it was run: as §1
# [28] = molecular target: Neu5Ac(a2-6)GalNAc(b1-4)GlcNAc
# How it was run: as §1
# [29] = molecular target: Neu5Ac(a2-8)Neu5Ac(a2-3)Gal(b1-3)GalNAc(b1-4)[Neu5Ac(a2-3)]Gal(b1-4)Glc
# How it was run: as §1
# [30] = molecular target: Neu5Ac(a2-8)Neu5Ac(a2-8)Neu5Ac(a2-3)Gal(b1-4)Glc
# How it was run: as §1
# [31] = molecular target: Neu5Gc(a2-3)Gal(b1-4)Glc
# How it was run: as §1
binder,measurement,setting,value
B1,glycan array binding signal (z-score),[1],-0.122
same,glycan array binding signal (z-score),[2],-0.165
same,glycan array binding signal (z-score),[3],-0.184
same,glycan array binding signal (z-score),[4],6.19
same,glycan array binding signal (z-score),[5],2.25
same,glycan array binding signal (z-score),[6],4.51
same,glycan array binding signal (z-score),[7],5.96
same,glycan array binding signal (z-score),[8],2.62
same,glycan array binding signal (z-score),[9],8.11
same,glycan array binding signal (z-score),[10],3.34
same,glycan array binding signal (z-score),[11],6.29
same,glycan array binding signal (z-score),[12],13.1
same,glycan array binding signal (z-score),[13],4.01
same,glycan array binding signal (z-score),[14],2.88
same,glycan array binding signal (z-score),[15],-0.237
same,glycan array binding signal (z-score),[16],-0.288
same,glycan array binding signal (z-score),[17],-0.214
same,glycan array binding signal (z-score),[18],-0.223
same,glycan array binding signal (z-score),[19],-0.225
same,glycan array binding signal (z-score),[20],-0.167
same,glycan array binding signal (z-score),[21],-0.132
same,glycan array binding signal (z-score),[22],-0.169
same,glycan array binding signal (z-score),[23],3.56
same,glycan array binding signal (z-score),[24],-0.226
same,glycan array binding signal (z-score),[25],-0.223
same,glycan array binding signal (z-score),[26],-0.161
same,glycan array binding signal (z-score),[27],-0.204
same,glycan array binding signal (z-score),[28],-0.221
same,glycan array binding signal (z-score),[29],-0.192
same,glycan array binding signal (z-score),[30],-0.139
same,glycan array binding signal (z-score),[31],-0.209
